Screens as filed in PubChem BioAssay.
Compounds with a hit are over-represented: about 18% of the library has one in this group of screens.
DT40 TDP1 CPT: DT40-hTDP1 cell growth loss with CPT. chicken DT40 Tdp1-/-;hTDP1 cells + 20 nM CPT, ATP luminescence, 48 h. Potency, µM (series often up to 46.2 µM), usual class: inhibitors. actives 12% (n = 420,000); also: nearly all actives have a fitted effect of over 55% in size
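Cell growth measured by CellTiter-Glo luminescence after a minimum 48 h, 37 C compound exposure with 20 nM CPT in Tdp1-knockout DT40 cells stably expressing hTDP1, seeded 400/well; qHTS titration format.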
CtBP-E1A blk: inhibitors of CtBP/E1A interaction | AID 651724 | AlphaScreen GST-E1A/His-CtBP binding, 1536-well; hits give low values | activity change, % (test concentration not listed) | actives 0.49% (n = 340,000); in the data active = activity change below about -65%; inconclusive = mostly about -30% to -63%
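In 5 uL wells, 23 nL compound meets equimolar GST-E1A and His-CtBP (5X stock 125 nM each) for 2 h, 37 °C. Beads (5X, 50 ug/mL) then 1 h, 37 °C, dark.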
TDP1 block: blocks human tyrosyl-DNA phosphodiesterase 1; recombinant TDP1, AlphaScreen DNA substrate cleavage; Potency, µM (titrated, usually from 130 µM), most hits filed as inhibitors; actives 0.28% (n = 350,000); AID 485290; also: nearly all actives have a fitted effect of over 40% in size
Target sequence (Q9NUW8 whole entry, looked up): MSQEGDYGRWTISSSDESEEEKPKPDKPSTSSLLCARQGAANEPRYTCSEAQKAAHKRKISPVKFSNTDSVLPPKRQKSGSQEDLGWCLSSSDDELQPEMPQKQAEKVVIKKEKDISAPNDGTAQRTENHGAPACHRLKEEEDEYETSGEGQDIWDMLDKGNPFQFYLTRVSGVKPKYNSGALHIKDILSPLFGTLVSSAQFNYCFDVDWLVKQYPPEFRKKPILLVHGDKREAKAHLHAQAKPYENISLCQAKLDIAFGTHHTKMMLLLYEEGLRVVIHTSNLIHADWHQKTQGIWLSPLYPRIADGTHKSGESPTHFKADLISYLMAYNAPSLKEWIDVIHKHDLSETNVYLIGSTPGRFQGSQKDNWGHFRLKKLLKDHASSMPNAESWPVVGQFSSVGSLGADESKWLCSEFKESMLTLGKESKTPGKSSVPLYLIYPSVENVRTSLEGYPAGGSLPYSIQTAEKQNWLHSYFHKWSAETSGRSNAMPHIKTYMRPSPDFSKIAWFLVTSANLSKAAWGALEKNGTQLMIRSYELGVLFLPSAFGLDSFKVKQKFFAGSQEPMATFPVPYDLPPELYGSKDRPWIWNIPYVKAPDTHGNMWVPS
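Recombinant E. coli-expressed Tdp1 (1 nM) preincubated with compound 15 min at RT, then 5'-biotin/3'-phosphotyrosine-FITC DNA substrate (15 nM) added for 5 min. AlphaScreen beads (10 ug/ml) added, 10 min RT; tyrosine-FITC cleavage read as signal loss.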
IL-1B inflam inh: inflammasome signaling inhibition, IL-1 beta readout; actives 4.7% (n = 360,000); AID 743279; activity change, % at 57.5 µM; THP-1 LPS/ATP IL-1B secretion, AlphaLISA, 16 h; hits give low values; in the data active = activity change below about -50%; inconclusive = mostly about -30% to -49%
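THP-1 cells pretreated 1 hr with compounds (up to 57.5 uM final), then stimulated with LPS (250 ng/mL final) plus ATP (1.25 mM final); secreted IL-1B measured by AlphaLISA after 16 hr, decreased signal indicating inhibition.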
TDP1 cell noCPT: qHTS for Inhibitors of human tyrosyl-DNA phosphodiesterase 1 (TDP1): qHTS in cells in absence of CPT; DT40 Tdp1-/- hTDP1 cells, no CPT, ATP luminescence, 48 h; Potency, µM (titrated, usually from 46.2 µM), most hits filed as inhibitors; actives 15% (n = 420,000); also: nearly all actives have a fitted effect of over 55% in size
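Growth kinetics read by CellTiter-Glo luminescence after ≥48 hr at 37 °C. Cells: DT40 Tdp1-/- stably carrying human TDP1, 400 per well, compound exposure in the absence of CPT (DMSO vehicle).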
Six1-Eya2 blk: blocks human Six1 binding to Eya2 | Q15475+O00167 | activity change, % (test concentration not listed) | AlphaScreen GST-Six1/His-Eya2 binding, biochemical; hits give low values | actives 0.56% (n = 360,000); in the data active = activity change below about -65%; inconclusive = mostly about -30% to -63%
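Compounds are tested against tagged Six1 and Eya2 proteins bridged by glutathione donor and nickel acceptor beads; after a one-hour incubation at 37 °C without light, AlphaScreen emission is recorded.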
Numbers stand for hits; . = inactive; ? = inconclusive; / = no result shown; [ ] = another dose, or the depositor's remark. Unless noted, calls follow the shape of the dose curve; as a rule, active = well fitted curve in the direction sought with a large enough effect; inconclusive = small, poorly fitted or top-dose-only effect, or another doubt; inactive = no such curve, though single readings can be large; an effect the other way counts as inactive or inconclusive.

SMILES | DT40 TDP1 CPT | CtBP-E1A blk | TDP1 block | IL-1B inflam inh | TDP1 cell noCPT | Six1-Eya2 blk
O=C(CCc1ccccc1)NC(NC(=S)Nc1ccc(Br)cc1)C(Cl)(Cl)Cl (centres undefined) | 23.1µM | . | . | . | 23.1µM | .
NS(=O)(=O)c1ccc(S(=O)(=O)c2ccccc2)nc1 | . | . | / | . | . | .
CNc1nc(CCN2C(=O)c3ccccc3C2=O)cs1 | . | . | . | . | . | .
O=C(Nc1ccccc1N1CCN(C(=O)c2ccc(Cl)cc2)CC1)c1cc2ccccc2o1 | 26µM | . | . | . | ? | .
CC(C)C[C@H](NC(=O)c1nc[nH]c1C(=O)N[C@@H](CCCCNC(=O)OC(C)(C)C)C(=O)OC(C)(C)C)C(=O)OCc1ccccc1 | ? | . | / | . | ? | .
CC(=O)Nc1ccc(OCC(O)Cn2c(C(C)C)nc3ccccc32)cc1 (centres undefined) | . | . | . | . | . | .
Cc1ccc(-c2ccc3c(c2)O[C@H](CN(C)C(=O)CC2CC2)[C@H](C)CN([C@@H](C)CO)S3(=O)=O)cc1 | . | . | / | . | . | .
CCc1nnc(NC(=O)C2CCCN(C(=O)c3ccc(Cl)cc3)C2)s1 (centres undefined) | ? | / | . | . | ? | .
COc1ccc2cc(C(=O)C3CCCN(Cc4cnc(C)s4)C3)ccc2c1 (centres undefined) | 23µM | . | / | -66 | 16µM | .
OCCc1ccccc1 | . | . | . | . | . | .
CC1CCCCN1C(=O)CSc1nnc(-c2ccc(Cl)s2)o1 (centres undefined) | ? | . | . | . | 29µM | .
Cc1cc2nc(-c3ccccc3)c(Cc3ccsc3)n2c(C)c1Br | 15µM | . | / | . | 15µM | .
O=C(Nn1cnnc1)C(Sc1ccccc1)c1ccccc1 (centres undefined) | . | . | . | . | . | .
O=C(NCc1ccncc1)c1nc(-c2ccc(C(F)(F)F)cc2)no1 | 15µM | . | . | ? | 8.2µM | .
O=C(CSc1ncn[nH]1)NCc1ccc(Cl)cc1 | . | . | . | . | . | .
COc1ccc(-c2cc(N)n(S(=O)(=O)c3c(F)c(F)c(F)c(F)c3F)n2)cc1OC | 0.18µM | . | . | -87 | 0.82µM | ?
CCOc1ccc(CNC(=O)c2ccc(NC(=O)N3CCCCc4ccccc43)cc2)cc1 | ? | / | . | / | ? | /
CCCN(CCC)C(=O)Cn1nnc2sc(-c3ccccc3)cc2c1=O | . | / | . | / | . | /
C/C(=N\NC(=O)c1nnn(-c2nonc2N)c1-c1ccc2c(c1)OCO2)c1ccc(F)cc1 | . | . | . | . | . | .
COc1ccc(NC(=O)C#Cc2ccccc2)cc1OC | 6.51µM | . | . | -70.8 | ? | .
Cc1ccc(C)c(-c2nn(-c3cc(N4CCN(CCO)CC4)ccc3[N+](=O)[O-])c(=O)c3ccccc23)c1 | ? | . | . | ? | 26µM | .
O=Cc1ccccc1Oc1ccccc1 | ? | . | . | . | 12µM | .
Cc1cccc(NC(=O)C2=C(O)c3ccccc3N(C)S2(=O)=O)c1 | ? | . | . | . | 14.6µM | .
CCc1ccc(S(=O)(=O)c2c(C(=O)c3ccccc3)cnc3ccc(CC)cc23)cc1 | 15µM | / | . | / | 15µM | /
Cc1cc(C)c(-c2csc(NC(=O)c3n[nH]c(=O)c4ccccc34)n2)c(C)c1 | 9.2µM | . | . | . | 4.1µM | .
SMILES | DT40 TDP1 CPT | CtBP-E1A blk | TDP1 block | IL-1B inflam inh | TDP1 cell noCPT | Six1-Eya2 blk
CCC(C)(C)n1nnnc1C(c1ccc2ncccc2c1)N1CCN(c2nc3ccccc3s2)CC1 (centres undefined) | 21µM | . | . | . | ? | .
OC(CNCc1ccccc1F)COc1cccc2ccccc12 (centres undefined) | ? | . | . | -69.8 | ? | .
CCc1noc(C)c1C(=O)OCC(=O)NC(=O)c1ccccc1OC | . | . | . | . | . | .
CCN(C(=O)CSc1nncs1)c1c(N)n(Cc2ccccc2)c(=O)[nH]c1=O | . | . | . | . | . | .
O=c1c2ccccc2nc(-c2ccc(Cl)c(Cl)c2)n1O | 6.5µM | . | . | . | 5.2µM | .
Nc1c(C(=O)c2ccc(F)cc2)sc(Nc2ccccc2F)c1S(=O)(=O)c1ccc(Br)cc1 | 5.17µM | / | . | / | 8.2µM | /
CCOC(=O)CSc1nc(C)c(C(C)=O)cc1C(N)=O | . | . | . | -57.3 | . | .
CCN(C(=O)c1cc2c(Cl)nc3ccc(C)cc3c2s1)c1cc(OC)ccc1OC | ? | / | . | / | 14.6µM | /
O=C(O)c1ccc2c(c1)OCO2 | . | / | . | / | . | /
Cc1ccc(C2CC(c3ccc(NS(C)(=O)=O)cc3)=NN2C(=O)c2ccco2)cc1 (centres undefined) | . | . | . | . | ? | .
Cn1c(C(=O)NCCCN2CCCCCC2)cc2c(=O)n(C)c3ccccc3c21 | 18.4µM | . | . | . | ? | .
O=C(/C=C/c1ccc[nH]1)c1ccccc1 | 25.9µM | . | . | ? | ? | .
COc1ccc(C(=O)COC(=O)CCCN=C2NS(=O)(=O)c3ccccc32)c(OC)c1 | . | . | .[0.505 µM] | . | . | .
Cc1cccc(NS(=O)(=O)c2ccc3c(c2)[C@H]2C=CC[C@H]2[C@@H](c2ccc(F)cc2)N3)c1 | 10µM | / | / | / | 10µM | /
N#CCCN(C(=O)COC(=O)c1ccc(S(=O)(=O)N2CCCC2)cc1)c1cccc(Cl)c1 | . | . | . | . | . | .
CCN(CC)c1ccc(C(=C2C=CC(=[N+](CC)Cc3cccc(S(=O)(=O)[O-])c3)C=C2)c2ccc(N(CC)Cc3cccc(S(=O)(=O)O)c3)cc2)cc1 | / | / | . | / | / | /
Cc1ccc(N2CC(C(=O)OCC(=O)c3ccc([N+](=O)[O-])cc3)CC2=O)cc1 (centres undefined) | . | . | .[0.0935 µM] | -74 | . | .
